Experimental data from PubChem BioAssay (Tox21).
Inconclusive results are not listed. A call without a number means that no potency is given here. Some compounds were tested as several samples or in several runs, with calls that do not always agree. Active and inactive are the calls of the source. The call rests on the fitted dose curve. Starred links: 1 amine or outer side, 2 acyl side, 3 side chain; linkers in the order of their positions; H or OH if unused. Positions of bridges follow the written chain, without caps; N, C: chain ends. Non-standard residues stand in square brackets, D forms with d. Residues, ends and D or L forms follow the SMILES beside them. Chains are numbered I, II in the order given. Actinocin(9to1) = Cc1c2oc3c(C)ccc(C(=O)[*:1])c3nc-2c(C(=O)[*:2])c(N)c1=O; NMeV = CN[C@H](C(=O)O)C(C)C; Sar = CNCC(=O)O

Target: Acetylcholinesterase (Homo sapiens) (UniProt P22303)
Test: Acetylcholinesterase (AChE) small molecule antagonists: enzyme-based qHTS assay (AID 1347397); further: nearly all actives have a fitted effect of over 55% in size
Settings: Potency: AChE enzyme activity inhibition; outcome: AChE enzyme activity inhibition; series mostly up to 115 µM
In short: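 Tox21 library chemicals are tested in qHTS format against recombinant human AChE. The enzyme, dispensed at 50 mU/mL, sits with compound for 30 min at room temperature. A DTNB–acetylthiocholine cocktail follows, and colour is read after 10 min.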

Sequence of Acetylcholinesterase (Homo sapiens) (P22303 whole entry, looked up): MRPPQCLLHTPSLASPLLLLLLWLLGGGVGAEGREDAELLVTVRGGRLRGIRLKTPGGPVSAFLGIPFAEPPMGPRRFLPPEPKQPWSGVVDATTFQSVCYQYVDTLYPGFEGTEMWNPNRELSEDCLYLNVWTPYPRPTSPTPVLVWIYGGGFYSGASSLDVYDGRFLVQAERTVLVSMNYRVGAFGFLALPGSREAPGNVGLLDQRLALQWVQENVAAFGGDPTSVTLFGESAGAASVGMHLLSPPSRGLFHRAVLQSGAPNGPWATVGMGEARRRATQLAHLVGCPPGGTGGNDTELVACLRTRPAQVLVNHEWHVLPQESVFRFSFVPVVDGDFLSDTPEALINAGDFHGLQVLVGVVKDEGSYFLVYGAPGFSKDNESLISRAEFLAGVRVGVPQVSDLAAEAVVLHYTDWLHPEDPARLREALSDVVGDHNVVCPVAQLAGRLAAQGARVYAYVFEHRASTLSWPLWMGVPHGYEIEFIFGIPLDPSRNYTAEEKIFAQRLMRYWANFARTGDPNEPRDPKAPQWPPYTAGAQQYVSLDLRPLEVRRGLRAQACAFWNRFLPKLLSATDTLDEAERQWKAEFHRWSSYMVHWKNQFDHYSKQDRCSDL

SMILES	Potency	activity change, negative = inhibition
CC1=C(/C=C/C(C)=C/C=C/C(C)=C/CO)C(C)(C)CCC1	inactive	–
CCOC(=O)Cn1cccc1-c1nc(-c2ccc(OC)cc2)c(-c2ccc(OC)cc2)s1	inactive	–
O=c1[nH]c(=O)c2ccccc2o1	inactive	–
CCN(Cc1cccnc1)C(=O)c1cccc(Cl)c1[C@]1(C)C(=O)N(Cc2ccc(OC)cc2OC)c2ccc(Cl)cc21	inactive	–
CC(=O)N[C@@H](CS)C(=O)O	inactive	–
NS(=O)(=O)c1cc(C(=O)O)cc(N2CCCC2)c1Oc1ccccc1	inactive	–
COC(C)CCO (stereo not given)	inactive	–
CC(C)OB(OC(C)C)OC(C)C	inactive	–
CCCCCOC(=O)CCC	inactive	–
Cc1cc(C)c(C(=O)O)c(C)c1	inactive	–
CCO/C=C1\N=C(c2ccccc2)OC1=O	inactive	–
COCC(O)CO (stereo not given)	inactive	–
CCc1cccc(CC)c1N(COC)C(=O)CS(=O)(=O)O	inactive	–
Cc1ccc(S(=O)(=O)N=C=O)cc1	inactive	–
C[C@]12CCC(=O)C=C1CC[C@@H]1[C@@H]2[C@@H](O)C[C@@]2(C)[C@H]1CC[C@]2(O)C(=O)CO	inactive	–
CCCCCCCCCC(=O)OC	inactive	–
Cc1c2oc3c(C)ccc(C(=O)N[C@@H]4C(=O)N[C@H](C(C)C)C(=O)N5CCC[C@H]5C(=O)N(C)CC(=O)N(C)[C@@H](C(C)C)C(=O)O[C@@H]4C)c3nc-2c(C(=O)N[C@@H]2C(=O)N[C@H](C(C)C)C(=O)N3CCC[C@H]3C(=O)N(C)CC(=O)N(C)[C@@H](C(C)C)C(=O)O[C@@H]2C)c(N)c1=O (I: T[dV]P[Sar][NMeV] / II: T[dV]P[Sar][NMeV]; ester I:1-I:C, II:1-II:C; linker I:N-II:N via Actinocin(9to1))	inactive	–
N[C@@H](Cc1c[nH]c2ccc(O)cc12)C(=O)O	inactive	–
Nc1ccc(Oc2ccc(Cl)cc2)cc1	inactive	–
CC(=O)Oc1ccc([N+](=O)[O-])cc1CCl	inactive	–

SMILES	Potency	activity change, negative = inhibition
C/C=C(\C)C(C)=O	inactive	–
CCOCCn1c(C2CCN(CCc3ccc(C(C)(C)C(=O)O)cc3)CC2)nc2ccccc21	inactive	–
CC(=O)OC[C@H]1O[C@@](COC(C)=O)(O[C@H]2O[C@H](COC(C)=O)[C@@H](OC(C)=O)[C@H](OC(C)=O)[C@H]2OC(C)=O)[C@@H](OC(C)=O)[C@@H]1OC(C)=O	inactive	–
O=S(=O)(O)CO	inactive	–
CCCCCCCCC	inactive	–
CN(C)CCOCCN(C)C	inactive	–
CC/C=C\CC/C=C/C(OCC)OCC	inactive	–
Nc1ccc2cc3ccccc3cc2c1	inactive	–
Cc1ccccc1S(=O)(=O)O	inactive	–
CC(C)OC(=O)COc1ccc(Cl)cc1Cl	inactive	–
c1ccc(CCCc2ccncc2)cc1	inactive	–
OCCOc1cccc(OCCO)c1	inactive	–
Cc1cc(O)c2c(c1)C(=O)c1cc(O)cc(O)c1C2=O	inactive	–
Fc1ccc([C@@H]2CCNC[C@H]2COc2ccc3c(c2)OCO3)cc1	inactive	–
O=C=Nc1cccc(C(F)(F)F)c1	inactive	–
CC1Cc2ccccc2N1NC(=O)c1ccc(Cl)c(S(N)(=O)=O)c1 (stereo not given)	inactive	–
O=C(Cl)c1ccc(F)c(Cl)c1	inactive	–
C=CCCCCCCCCCCCCCCCC	–	-0.28% [at 10.5 µM] (inactive)
OC1CCCC1	inactive	–
CC1(C)S[C@@H]2[C@H](NC(=O)COc3ccccc3)C(=O)N2[C@H]1C(=O)O	inactive	–

Target: Acetylcholinesterase (Homo sapiens) (UniProt P22303)
Test: Acetylcholinesterase (AChE) small molecule antagonists: fluorescence cell-based qHTS assay (AID 1347398); further: nearly all actives have a fitted effect of over 50% in size; further: potency means the concentration at half of the fitted maximal effect
Settings: SH-SY5Y cells; Potency: AChE activity; outcome: AChE activity; series mostly up to 115 µM
In short: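 Cellular AChE inhibition: SH-SY5Y cells treated with test chemical for 30 min at 37 C, then acetylthiocholine hydrolysis followed over 40 min at room temperature via thiocholine-reactive Thiolite Green fluorescence (490/520 nm).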

SMILES	Potency	activity change, negative = inhibition
CC1=C(/C=C/C(C)=C/C=C/C(C)=C/CO)C(C)(C)CCC1	inactive	–
CCOC(=O)Cn1cccc1-c1nc(-c2ccc(OC)cc2)c(-c2ccc(OC)cc2)s1	inactive	–
O=c1[nH]c(=O)c2ccccc2o1	inactive	–
CCN(Cc1cccnc1)C(=O)c1cccc(Cl)c1[C@]1(C)C(=O)N(Cc2ccc(OC)cc2OC)c2ccc(Cl)cc21	inactive	–
CC(=O)N[C@@H](CS)C(=O)O	inactive	–
NS(=O)(=O)c1cc(C(=O)O)cc(N2CCCC2)c1Oc1ccccc1	inactive	–
COC(C)CCO (stereo not given)	inactive	–
CC(C)OB(OC(C)C)OC(C)C	inactive	–
CCCCCOC(=O)CCC	inactive	–
Cc1cc(C)c(C(=O)O)c(C)c1	inactive	–
CCO/C=C1\N=C(c2ccccc2)OC1=O	inactive	–
COCC(O)CO (stereo not given)	inactive	–
CCc1cccc(CC)c1N(COC)C(=O)CS(=O)(=O)O	inactive	–
Cc1ccc(S(=O)(=O)N=C=O)cc1	inactive	–
C[C@]12CCC(=O)C=C1CC[C@@H]1[C@@H]2[C@@H](O)C[C@@]2(C)[C@H]1CC[C@]2(O)C(=O)CO	inactive	–
CCCCCCCCCC(=O)OC	34.9 µM (active) and inactive	–
Cc1c2oc3c(C)ccc(C(=O)N[C@@H]4C(=O)N[C@H](C(C)C)C(=O)N5CCC[C@H]5C(=O)N(C)CC(=O)N(C)[C@@H](C(C)C)C(=O)O[C@@H]4C)c3nc-2c(C(=O)N[C@@H]2C(=O)N[C@H](C(C)C)C(=O)N3CCC[C@H]3C(=O)N(C)CC(=O)N(C)[C@@H](C(C)C)C(=O)O[C@@H]2C)c(N)c1=O (I: T[dV]P[Sar][NMeV] / II: T[dV]P[Sar][NMeV]; ester I:1-I:C, II:1-II:C; linker I:N-II:N via Actinocin(9to1))	inactive	–
N[C@@H](Cc1c[nH]c2ccc(O)cc12)C(=O)O	inactive	–
Nc1ccc(Oc2ccc(Cl)cc2)cc1	inactive	–
CC(=O)Oc1ccc([N+](=O)[O-])cc1CCl	inactive	–

SMILES	Potency	activity change, negative = inhibition
C/C=C(\C)C(C)=O	inactive	–
CCOCCn1c(C2CCN(CCc3ccc(C(C)(C)C(=O)O)cc3)CC2)nc2ccccc21	inactive	–
CC(=O)OC[C@H]1O[C@@](COC(C)=O)(O[C@H]2O[C@H](COC(C)=O)[C@@H](OC(C)=O)[C@H](OC(C)=O)[C@H]2OC(C)=O)[C@@H](OC(C)=O)[C@@H]1OC(C)=O	inactive	–
O=S(=O)(O)CO	inactive	–
CCCCCCCCC	inactive	–
CN(C)CCOCCN(C)C	inactive	–
CC/C=C\CC/C=C/C(OCC)OCC	inactive	–
Nc1ccc2cc3ccccc3cc2c1	inactive	–
Cc1ccccc1S(=O)(=O)O	inactive	–
CC(C)OC(=O)COc1ccc(Cl)cc1Cl	inactive	–
c1ccc(CCCc2ccncc2)cc1	inactive	–
OCCOc1cccc(OCCO)c1	inactive	–
Cc1cc(O)c2c(c1)C(=O)c1cc(O)cc(O)c1C2=O	15.5 µM (active) and inactive	–
Fc1ccc([C@@H]2CCNC[C@H]2COc2ccc3c(c2)OCO3)cc1	inactive	–
O=C=Nc1cccc(C(F)(F)F)c1	inactive	–
CC1Cc2ccccc2N1NC(=O)c1ccc(Cl)c(S(N)(=O)=O)c1 (stereo not given)	inactive	–
O=C(Cl)c1ccc(F)c(Cl)c1	inactive	–
C=CCCCCCCCCCCCCCCCC	–	3.23% [at 10.5 µM] (inactive)
OC1CCCC1	inactive	–
CC1(C)S[C@@H]2[C@H](NC(=O)COc3ccccc3)C(=O)N2[C@H]1C(=O)O	inactive	–
